# Test results published in publication PMC7819943, “Rice protein-binding microarrays: a tool to detect cis-acting elements near promoter regions in rice”.
# The full ranking holds about 39,000 sequences; the median of “fluorescence intensity (a.u.)” is about 4,300, and the highest 2% start at about 39,000. For the sample, the highest values were picked, then their nearest neighbours and some sequences at random.
# Molecular target: T1, OsSMF1 (Oryza sativa, UniProt Q6ZLB0 1-436)
# T1 sequence: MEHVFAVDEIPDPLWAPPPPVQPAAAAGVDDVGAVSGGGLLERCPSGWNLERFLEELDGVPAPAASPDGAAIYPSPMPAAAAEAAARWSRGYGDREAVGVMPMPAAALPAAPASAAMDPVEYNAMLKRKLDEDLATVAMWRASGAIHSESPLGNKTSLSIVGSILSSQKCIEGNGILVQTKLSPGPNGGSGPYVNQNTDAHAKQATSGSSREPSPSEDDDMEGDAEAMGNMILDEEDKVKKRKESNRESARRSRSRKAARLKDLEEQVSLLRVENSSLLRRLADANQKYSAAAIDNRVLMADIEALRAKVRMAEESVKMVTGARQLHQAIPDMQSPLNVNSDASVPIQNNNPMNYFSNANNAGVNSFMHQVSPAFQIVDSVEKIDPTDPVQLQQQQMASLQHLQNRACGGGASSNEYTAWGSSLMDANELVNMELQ
# Assay: protein-binding microarray (RPBM); PBS, 2% BSA, 51.3 ng/ul salmon testes DNA, 50 uM zinc acetate, 200 nM TF, 25 C, 1 h; high values mean tight binding
# Settings: protein: recombinant; tags: N-terminal polyhistidine and DsRed monomer fusion (pET32a); chain copies: 2; label: CyDye5-dUTP incorporated in the synthesized complementary strand; 3' TTTTT single-stranded linker to array surface; dsDNA, one strand shown
# Summary of the method: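 The binding signal is fluorescence intensity per array feature (arbitrary units). Readings came from an Axon 4000B scanner after a washed, 2% BSA-blocked, double-stranded custom Agilent array had been incubated for 1 h at 25 °C with 200 nM protein and 50 µM zinc acetate. The protein was a Ni–NTA-purified transcription factor fused N-terminally to polyhistidine and DsRed, expressed in E. coli BL21-CodonPlus.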
row,Sequence,binding signal
1,AAGTTCACAGTGCTGACCACGGTCAAGGTGCCACGTCATCCGGAGTCACCTAGTGCAG,35200 fluorescence intensity (a.u.)
2,CACGGGGTGGTCGCGGGTCACAGTGACGGACGGTGCACGGCGGAGTCACCTAGTGCAG,20200 fluorescence intensity (a.u.)
3,CTCGATCACACACGGTGTCACAGTCACAGGTGCATTGACGCGGAGTCACCTAGTGCAG,7140 fluorescence intensity (a.u.)
4,CAGCCATCCATCCCACCCACACGTCACCACCCGCGCATCCCGGAGTCACCTAGTGCAG,20500 fluorescence intensity (a.u.)
5,GCGGCGCGACAGCGACAAAGCGCACGCGCGCGGCGAGCTGCGGAGTCACCTAGTGCAG,30800 fluorescence intensity (a.u.)
6,GTACGTCGGAAGCAACGGCAGACATGACAGCATATGGCCTCGGAGTCACCTAGTGCAG,15900 fluorescence intensity (a.u.)
7,CTATATTAATTAATGAATTAGCAATTGGATGTACCAATTTCGGAGTCACCTAGTGCAG,41000 fluorescence intensity (a.u.)
8,AATCCGAGTAGTCATTGTCGTTTCCATGCAGAATTATGGTCGGAGTCACCTAGTGCAG,4030 fluorescence intensity (a.u.)
9,ACAAGTTGGAGCTACTTTCTTTTGAAATGACAGATCAACTCGGAGTCACCTAGTGCAG,3250 fluorescence intensity (a.u.)
10,TGCGCCGTCTGCGTCAGCGTGCCTCGTCGCAGTCGCAGGCCGGAGTCACCTAGTGCAG,6400 fluorescence intensity (a.u.)
11,GCTAGCGCGCATTGACCAAGATCCGATTTGTATGCTAGTGCGGAGTCACCTAGTGCAG,4060 fluorescence intensity (a.u.)
12,GGCGGTGCTGGTGGAGGCGGTGGTCTCGGAGGTGGAGCAGCGGAGTCACCTAGTGCAG,46000 fluorescence intensity (a.u.)
13,GTTGTTGATGTGATTGTGTGTATTCAAGTAGAGATTGGGTCGGAGTCACCTAGTGCAG,3240 fluorescence intensity (a.u.)
14,ATCACGTGATTAAAACAGTAATTATCGAGCACGGAAGGAACGGAGTCACCTAGTGCAG,40600 fluorescence intensity (a.u.)
15,AAGTAGCCCGGATCTCCCAGCTTCCCTCGAGCTGACCTCACGGAGTCACCTAGTGCAG,3960 fluorescence intensity (a.u.)
16,CGACGCGGCGGCGAAAAGTCGGCGAACTGCGGCGAGGTGGCGGAGTCACCTAGTGCAG,30100 fluorescence intensity (a.u.)
17,ACGGGCCGTGCTTGGGCCAGCGGCTCGGCACGTGGGCCGGCGGAGTCACCTAGTGCAG,3480 fluorescence intensity (a.u.)
18,CTACTGACACGTAGGTGCCACCATGGCATGCCACGTCAGCCGGAGTCACCTAGTGCAG,61500 fluorescence intensity (a.u.)
19,CCTGCATGCGTGGCTGCGCTCACTGTCGTTATTTGCTTTACGGAGTCACCTAGTGCAG,5080 fluorescence intensity (a.u.)
20,TCCGTTGAGATCAGCACTTTCTAGCAGCTGTACAAGAGACCGGAGTCACCTAGTGCAG,3740 fluorescence intensity (a.u.)
21,AGCAGCGGGCTACAGATTTATAGCCAGCTGTAGCACGGATCGGAGTCACCTAGTGCAG,33200 fluorescence intensity (a.u.)
22,AATCGGTGTCGTTTTGCACGGCGTGTGCCACGTCAGCGTTCGGAGTCACCTAGTGCAG,52000 fluorescence intensity (a.u.)

row,Sequence,binding signal
1,CGGCGCAGATCCGGCGAGCGGCGGCGGCGGAAGCTGATGGCGGAGTCACCTAGTGCAG,39900 fluorescence intensity (a.u.)
2,TATTTAAGTCAGTACTAAAGCACACATGTACAAATTTTACCGGAGTCACCTAGTGCAG,4160 fluorescence intensity (a.u.)
3,TGGGCCGTGATTGAGGCCTATATATACGTGGCCTGACAAACGGAGTCACCTAGTGCAG,4000 fluorescence intensity (a.u.)
4,AATCATTTTATTTGACTAATACACGTCAGGATTGAATGAGCGGAGTCACCTAGTGCAG,4880 fluorescence intensity (a.u.)
5,CACCCAAGAACCGGTGGTATTCTTTGGACACGAGAACTTTCGGAGTCACCTAGTGCAG,39100 fluorescence intensity (a.u.)
6,ATCAGCAAGAATGCGAGGGAGACGGCGGAGAGCTCGGGAACGGAGTCACCTAGTGCAG,43000 fluorescence intensity (a.u.)
7,AAACTGAAGGGTATTTTCACAAAATTTCCTTTTCTTTCTCCGGAGTCACCTAGTGCAG,6620 fluorescence intensity (a.u.)
8,AGATGTGATACATTAGCATTCTAGCACGGCGGTGGCATTGCGGAGTCACCTAGTGCAG,3250 fluorescence intensity (a.u.)
9,GAGTAGAGGTGGGAGGAAGCGGTGGTGTGGTGGGGTGGGGCGGAGTCACCTAGTGCAG,8310 fluorescence intensity (a.u.)
10,ACAAGTACTACACGCGAATGTATTTCAATAGAAATTTATCCGGAGTCACCTAGTGCAG,35600 fluorescence intensity (a.u.)
11,TAGAGAGCGGTTTTGCTGACGTGGCGTATACGTGACGGTACGGAGTCACCTAGTGCAG,33100 fluorescence intensity (a.u.)
12,GCGGAGGCCGCCGGCTGACGTGGCTCCCAACGGCCGGGAGCGGAGTCACCTAGTGCAG,21200 fluorescence intensity (a.u.)
13,TGGTGCTGGTCCTCAACATGCATGTGCTATGGCAAGATCCCGGAGTCACCTAGTGCAG,42800 fluorescence intensity (a.u.)
14,AAATTTGTACCATCTTGTTGTCCATCATTCTTGACAAGAGCGGAGTCACCTAGTGCAG,3280 fluorescence intensity (a.u.)
15,TCCTCTTGCCTCCTCCGCTGAGGCAGCCAGTGCGTGCGCCCGGAGTCACCTAGTGCAG,3360 fluorescence intensity (a.u.)
16,AGCGAGACACTTTGAGATTTAGTATGAGTCATGTAAATTACGGAGTCACCTAGTGCAG,7830 fluorescence intensity (a.u.)
17,TTCATAAAACTCCACCTGATCCGAATTACTCTACCAATAACGGAGTCACCTAGTGCAG,4490 fluorescence intensity (a.u.)
18,AACTACACACAAAGCCGAGCCAAAGTCTCTAGGTCAAAGTCGGAGTCACCTAGTGCAG,20600 fluorescence intensity (a.u.)
19,TCAAAGGGTTTCATAAATTTTATGTATATTTTACAAGATTCGGAGTCACCTAGTGCAG,5540 fluorescence intensity (a.u.)
20,CCAATTTGACGTGAAATGTTTAGATGATCTCTTGCCAGTACGGAGTCACCTAGTGCAG,3150 fluorescence intensity (a.u.)
21,GATAACCGTAACTAACCGGCTTGGTCAGCAAGCCAAAGTGCGGAGTCACCTAGTGCAG,6310 fluorescence intensity (a.u.)
22,AAGAAGAAGACGACGACGTGGCGAGCCAAGTAGCAGCAAACGGAGTCACCTAGTGCAG,3620 fluorescence intensity (a.u.)
